Among the data in PubChem BioAssay are inhibition values, retold here.

The source made the active and inactive calls.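 The calls were made as follows: active = inhibition above the hit cutoff set in the earlier primary screen (cut at about 27% in these data); inactive = the rest.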

For the assay, the target named is Protein phosphatase methylesterase 1 (Homo sapiens) (UniProt Q9Y570). As to the kind of experiment: PME-1 inhibitor activity retest, confirmation, biochemical, fluorescence polarization, FP-Rh probe, triplicate (AID 2171).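 Also: 0% = enzyme with DMSO and 100% = wells lacking PME-1.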 The settings on record: recombinant PME-1, FP-Rh probe fluorescence polarization; at 5.9 µM; active compounds read high. In general terms: In fluorescence polarisation assays a small probe gives low polarisation when free and higher when bound to something large.
Chain of Protein phosphatase methylesterase 1 (Homo sapiens) (Q9Y570 whole entry, looked up): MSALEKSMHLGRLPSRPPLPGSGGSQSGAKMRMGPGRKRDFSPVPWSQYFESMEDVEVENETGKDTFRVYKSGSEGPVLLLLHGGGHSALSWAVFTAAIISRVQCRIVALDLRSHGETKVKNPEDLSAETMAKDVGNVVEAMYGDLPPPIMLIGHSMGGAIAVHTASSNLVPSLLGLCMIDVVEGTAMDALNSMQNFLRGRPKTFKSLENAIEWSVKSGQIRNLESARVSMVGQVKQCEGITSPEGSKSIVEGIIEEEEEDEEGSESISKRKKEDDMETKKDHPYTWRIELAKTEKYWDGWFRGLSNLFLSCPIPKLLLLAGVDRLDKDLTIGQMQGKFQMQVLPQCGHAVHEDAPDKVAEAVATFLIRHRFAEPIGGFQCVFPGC
A word on the inhibition: it is the relative decrease from the control value, in per cent. As to `Cc1ccc2[nH]c3c(N4CCc5ccccc5C4)ncnc3c2c1`, the inhibition was 30.5% (active).

Consider `COc1cc2c(cc1NC(=O)c1cccnc1)oc1ccccc12`, for which the inhibition was 25.8% (inactive).

`CCOC(=O)c1c(C)[nH]c(C)c1S(=O)(=O)N(C)CC(=O)Nc1cc(C)ccc1OC`: the inhibition is 24.4% (inactive).

On to `Cc1ccc(NS(=O)(=O)c2cccc(C(=O)N3CCN(c4ncccn4)CC3)c2)cc1`, for which the inhibition was 9.07% (inactive).

As to `COc1ccc2c(c1)cc(C(=O)N/N=C/c1c(O)c(C(=O)O)cc3ccccc13)n2C`, the inhibition is 30% (active).

Take `Cn1c(N/N=C/c2c[nH]c3ccccc23)nc2ccccc21`: the inhibition was 28.6% (active).

Regarding `CC1=C([N+](=O)[O-])C(c2cccc(Br)c2)C2=C(N1)c1ccccc1C2=O` (stereo unspecified), the inhibition is 11.9% (inactive).

Take `COc1ccc(-c2cc(-c3ccc(C)cc3)n[nH]2)c(O)c1`: the inhibition is 37.7% (active).

Turning to `CSc1ccc(C2Nc3cccc4cccc(c34)N2)cc1`, the inhibition was 36.5% (active).

Consider `Nc1cc(Cl)nc(N/N=C/c2c(O)ccc3ccccc23)n1`, for which the inhibition was 21.6% (inactive).

With `CCCn1c(N)c(C(=O)CN(C)CC(=O)Nc2ccccc2CC)c(=O)[nH]c1=O`, the inhibition was 20.4% (inactive).

In the case of `Oc1cccc(NC(=S)N=Nc2c(O)[nH]c3ccc(Br)cc23)c1`, the inhibition is 42% (active).

As for `Cc1c(O)ccc(/C=N/Nc2nc(-c3cccnc3)nc3ccccc23)c1O`, the inhibition is 48.8% (active).

In the case of `CCOc1ccccc1/C=C(\C#N)C(=O)Nc1cccc(C(=O)O)c1`, the inhibition is 5.46% (inactive).

Regarding `COc1cc(/C=N/NC(=O)c2ccc3c(c2)OCCO3)c(Br)c(Br)c1O`, the inhibition was 43% (active).

For the molecule `CC(C)(C)n1nnnc1C(c1cccs1)N(Cc1cccnc1)Cc1ccco1` (stereo unspecified), the inhibition is 15.8% (inactive).
